From the OligoGym collection

target: SLC28A2; assay: pooled miR-30 sensor sort-seq; sequence = guide strand; details: shRNA
Note: reference of the scale not given here.

Row | Sequence | sensor-assay potency score (higher = more potent)
1 | TTGGACAAGTCACTCTTCCGGT | -0.0512
2 | TTCCAGGACATTCCTCTCCTTC | -1.16
3 | TTGGACAGTCTGTCCACTCTAC | 0.142
4 | TTGTTGTAGAATCCACAGCAGT | -1.13
5 | TTGGGAAGGAGACACAGTCAGC | -1.18
6 | TCTTCTTGAACAATCTGGCGTG | -0.29
7 | TTTGTTCTTGTATTGAGACAGT | -0.497
8 | TTCTTTTTCCATGAGCTCCAGC | -0.532

target: SLC29A1; assay: as above; details: shRNA

Row | Sequence | sensor-assay potency score (higher = more potent)
9 | AATGTTGCACAGCAGCAGCAGT | -1.2
10 | TTGCACAGCAGCAGCAGTGGCA | -0.846
11 | AAGACCACAGTCAGGTAGCGGC | -0.976
12 | TCAAGAAACAGGACACAGGAAT | -0.724
13 | TTGTGAAATACTGAGTGGCCGT | -0.907
14 | TTTGTATCTGTCCTGAGGCTGG | -0.764
15 | ATATTGAAAGTCAAGAAACAGG | -1.17
16 | TTGACCTCAACAGTCACGGCTG | 0.158
17 | TGAATTAATGAGCACGATCTTG | -0.995
18 | TTTGCTAATGAGGTCCAACTTG | -0.866
19 | TTGAAGATGGCACTGAGAGAGT | -0.713
20 | ATGATAACAGCACAGGCTGTGA | -1.06
21 | TAACGTTCCCAGGTGCTGCTGC | 0.232
22 | TTGAGCTGCTGGTAGTAGCGGT | 0.0578
23 | ATGAAGAAGATGAACCAGGCAT | 0.328
24 | TCGAAGACCACAGTCAGGTAGC | -0.552
25 | TTGCTAATGAGGTCCAACTTGG | -1.11
26 | TCCTTTGCTAATGAGGTCCAAC | -1.65
27 | TTCAAGCTTGAGCTGCTGGTAG | 0.0487
28 | AAATGATAACAGCACAGGCTGT | -0.935
29 | TAGGGTCATGACATTGTTGAAG | -0.605
30 | TGAAACTCCAGATTCCTCTTTG | -0.131
31 | TTTCTGATAGCTCCGAGCCACT | -1.47

target: SLC29A3; assay: as above; details: shRNA

Row | Sequence | sensor-assay potency score (higher = more potent)
32 | TTTGAACATCCAGTACTCCTTG | 0.313
33 | TTACAGAGCACGAAGAGGGGGA | 0.172
34 | TTGCGGAGTTTGAACATCCAGT | -0.979
35 | TTGAACTGTGCTGAAAGTCGTC | 0.651
36 | TTTGCTTGCATCTCGCTGTCAG | 0.244
37 | TATGACTGGAATATCTGCCTTG | 0.374
38 | TTTGTAATAACTCTAGGGCGAA | -1.16
39 | TTGCATCTCGCTGTCAGCTGGA | 0.563
40 | TATTTCTTCTTCAACTGTCTCA | 0.0304
